Consider 16 molecules from PubChem BioAssay AID434994 (NMMLSC, 2010).

The list shows a part of the results. Activity calls are given as the source filed them.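 How the source made its calls: active means superoxide signal below 65% of the plate average of sample wells; inactive means the rest.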

This experiment is described as follows: retest of yeast aging ROS inhibitors – cherry picked compounds, confirmation (AID 434994).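 Further: cells aged with compound for 7 days at 30 degrees C before staining; 100% equals mean DHE fluorescence of all compound wells on the plate.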 As to conditions: S. cerevisiae aging, superoxide DHE fluorescence; at 10 µM; stronger effect = lower value.
On to `O=C(O)c1ccc(F)c(S(=O)(=O)Nc2ccccc2)c1`, for which the superoxide response (% of plate) was 101% (inactive).
As to `CC(C)NC(=O)/C(C#N)=C\c1ccc(N(C)C)c(Br)c1`, the superoxide response (% of plate) is 88.1% (inactive).
For `CSc1ncc(Cl)c(C(=O)Nc2cc(C)ccc2C)n1`, the superoxide response (% of plate) is 95.3% (inactive).
For the molecule `CCn1c2ccccc2c2cc(NC(=O)CNC)ccc21`, the superoxide response (% of plate) is 107% (inactive).
Turning to `Cc1cc2oc(C(=O)Nc3c(C)n(C)n(-c4ccccc4)c3=O)c(C)c2cc1Cl`, the superoxide response (% of plate) was 93.5% (inactive).
Take `Cc1cc(=O)n2[nH]c(-c3cccc(Cl)c3)cc2n1`: the superoxide response (% of plate) is 98.1% (inactive).
Regarding `CC(=O)C[C@@H](O)CC(=O)[C@H]1OC(=O)CCCCCCc2ccccc21`, the superoxide response (% of plate) was 103% (inactive).
For `COc1ccc(NC(C)=O)cc1NC(=O)CN1CCN(c2ccccn2)CC1`, the superoxide response (% of plate) is 103% (inactive).
With `CCN(CC)c1ccc(NC(=O)CN2CCN(c3ccccn3)CC2)cc1`, the superoxide response (% of plate) was 101% (inactive).
Take `Cc1ccccc1NC(=O)NCC1CCN(Cc2cccc(Cl)c2)CC1`: the superoxide response (% of plate) was 94.6% (inactive).
On to `COC(=O)CNC(=O)c1ccc(OC2CCN(C(=O)C3CC3)CC2)cc1`, for which the superoxide response (% of plate) was 103% (inactive).
For the molecule `O=C(Nc1ccccc1N1CCCC1)c1ccc2ccccc2c1`, the superoxide response (% of plate) was 95.3% (inactive).
Take `O=C(O)C1CCCN1S(=O)(=O)c1ccc(Br)cc1` (stereo unspecified): the superoxide response (% of plate) is 105% (inactive).
As for `Cc1ccc(-c2nnc(Nc3ccc(C(=O)N(C)C)cc3)c3ccccc23)cc1S(N)(=O)=O`, the figure is 107% (inactive); as for `Cc1ccc(NC(=O)Cn2nc(C)c3ccccc3c2=O)c(C)c1`, 114% (inactive).
In the case of `Cc1ccc(-c2nn(C(C)(C)C)c3ncnc(N)c23)cc1`, the superoxide response (% of plate) was 42.9% (active).
